Viability data for eleven molecules are collected here from PubChem BioAssay.

Values without a mark were called inactive. Active and inactive are the calls of the source.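 The calls were made as follows: active = normalized viability below 100% at a tested concentration; inactive = the rest.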

The nature of one test: ovarian cancer cell viability with rucaparib, profiling panel, oncology-focused library, rucaparib conditional (AID 1508598). Conditions: patient-derived ovarian cancer cells, CellTiter-Glo viability, 144 h; at 0.313 µM; OCI-P5x cells; without rucaparib; active compounds read low.
A word on the viability: it is a read-out of living cells in per cent, often relative to untreated cells. Take `CC1(C)CNc2cc(NC(=O)c3cccnc3NCc3ccncc3)ccc21`: the viability was 107%.

In the case of `O=C(Nc1ccccc1-c1cn2c(CN3CCNCC3)csc2n1)c1cnc2ccccc2n1`, the viability is 107%.

For the molecule `Cc1cnc(NC(=O)Nc2cc(Br)c(C)cc2OC[C@@H]2CNCCO2)cn1`, the viability is 94.9% (active).

`N#Cc1c(NC(=O)c2cccc3ccccc23)sc2c1CCCC2`: the viability was 100%.

`COc1ccc(-c2ccc3c(N4CCOC[C@@H]4C)nc(N4CCOC[C@@H]4C)nc3n2)cc1CO`: the viability is 17% (active).

As for `Nc1nc(Nc2ccc(S(N)(=O)=O)cc2)nn1C(=O)c1c(F)cccc1F`, the viability is 87.7% (active).

Regarding `Cc1ccc(F)c(NC(=O)Nc2ccc(-c3cccc4[nH]nc(N)c34)cc2)c1`, the viability was 90.2% (active).

As for `COc1ccc(-c2ccc3c(N4CCOCC4)nc(N4C[C@@H](C)O[C@@H](C)C4)nc3n2)cc1CO`, the viability is 106%.

For `N#CCNC(=O)c1ccc(-c2ccnc(Nc3ccc(N4CCOCC4)cc3)n2)cc1`, the viability was 66.2% (active).

As for `COC(=O)c1ccc2c(C(=Nc3ccc(N(C)C(=O)CN4CCN(C)CC4)cc3)c3ccccc3)c(O)[nH]c2c1`, the viability is 97.6% (active).

In the case of `COc1cc2nccc(Oc3ccc(NC(=O)Nc4cc(C)on4)c(Cl)c3)c2cc1OC`, the viability was 91.5% (active).

The same test, now with this note: patient-derived ovarian cancer cells, CellTiter-Glo viability, 144 h; at 1.25 µM; OCI-C5x cells; with rucaparib 10 µM; active compounds read low; 100% = cells with rucaparib alone.
As for `CC1(C)CNc2cc(NC(=O)c3cccnc3NCc3ccncc3)ccc21`, the viability was 135%.

In the case of `O=C(Nc1ccccc1-c1cn2c(CN3CCNCC3)csc2n1)c1cnc2ccccc2n1`, the viability was 131%.

Regarding `Cc1cnc(NC(=O)Nc2cc(Br)c(C)cc2OC[C@@H]2CNCCO2)cn1`, the viability is 60.4% (active).

`N#Cc1c(NC(=O)c2cccc3ccccc23)sc2c1CCCC2`: the viability was 72.9% (active).

With `COc1ccc(-c2ccc3c(N4CCOC[C@@H]4C)nc(N4CCOC[C@@H]4C)nc3n2)cc1CO`, the viability was 54.1% (active).

As to `Nc1nc(Nc2ccc(S(N)(=O)=O)cc2)nn1C(=O)c1c(F)cccc1F`, the viability was 82.9% (active).

Take `Cc1ccc(F)c(NC(=O)Nc2ccc(-c3cccc4[nH]nc(N)c34)cc2)c1`: the viability was 112%.

Turning to `COc1ccc(-c2ccc3c(N4CCOCC4)nc(N4C[C@@H](C)O[C@@H](C)C4)nc3n2)cc1CO`, the viability was 120%.

In the case of `N#CCNC(=O)c1ccc(-c2ccnc(Nc3ccc(N4CCOCC4)cc3)n2)cc1`, the viability is 120%.

With `COC(=O)c1ccc2c(C(=Nc3ccc(N(C)C(=O)CN4CCN(C)CC4)cc3)c3ccccc3)c(O)[nH]c2c1`, the viability is 124%.

Regarding `COc1cc2nccc(Oc3ccc(NC(=O)Nc4cc(C)on4)c(Cl)c3)c2cc1OC`, the viability is 138%.

The test is the same for the next values; noted with them: patient-derived ovarian cancer cells, CellTiter-Glo viability, 144 h; at 1.25 µM; OCI-C5x cells; without rucaparib; active compounds read low.
For `CC1(C)CNc2cc(NC(=O)c3cccnc3NCc3ccncc3)ccc21`, the viability is 146%.

With `O=C(Nc1ccccc1-c1cn2c(CN3CCNCC3)csc2n1)c1cnc2ccccc2n1`, the viability is 120%.

Regarding `Cc1cnc(NC(=O)Nc2cc(Br)c(C)cc2OC[C@@H]2CNCCO2)cn1`, the viability was 71.2% (active).

Regarding `N#Cc1c(NC(=O)c2cccc3ccccc23)sc2c1CCCC2`, the viability is 106%.

Regarding `COc1ccc(-c2ccc3c(N4CCOC[C@@H]4C)nc(N4CCOC[C@@H]4C)nc3n2)cc1CO`, the viability was 47.3% (active).

For the molecule `Nc1nc(Nc2ccc(S(N)(=O)=O)cc2)nn1C(=O)c1c(F)cccc1F`, the viability is 83.9% (active).

On to `Cc1ccc(F)c(NC(=O)Nc2ccc(-c3cccc4[nH]nc(N)c34)cc2)c1`, for which the viability was 123%.

Regarding `COc1ccc(-c2ccc3c(N4CCOCC4)nc(N4C[C@@H](C)O[C@@H](C)C4)nc3n2)cc1CO`, the viability was 124%.

As for `N#CCNC(=O)c1ccc(-c2ccnc(Nc3ccc(N4CCOCC4)cc3)n2)cc1`, the viability is 101%.

Take `COC(=O)c1ccc2c(C(=Nc3ccc(N(C)C(=O)CN4CCN(C)CC4)cc3)c3ccccc3)c(O)[nH]c2c1`: the viability was 116%.

Regarding `COc1cc2nccc(Oc3ccc(NC(=O)Nc4cc(C)on4)c(Cl)c3)c2cc1OC`, the viability was 93.1% (active).

Staying with this test, now noted: patient-derived ovarian cancer cells, CellTiter-Glo viability, 144 h; at 1.25 µM; OCI-P5x cells; with rucaparib 20 µM; active compounds read low; 100% = cells with rucaparib alone.
Take `CC1(C)CNc2cc(NC(=O)c3cccnc3NCc3ccncc3)ccc21`: the viability is 145%.

As for `O=C(Nc1ccccc1-c1cn2c(CN3CCNCC3)csc2n1)c1cnc2ccccc2n1`, the viability was 68.8% (active).

For `Cc1cnc(NC(=O)Nc2cc(Br)c(C)cc2OC[C@@H]2CNCCO2)cn1`, the viability was 43% (active).

Turning to `N#Cc1c(NC(=O)c2cccc3ccccc23)sc2c1CCCC2`, the viability was 65.1% (active).

As to `COc1ccc(-c2ccc3c(N4CCOC[C@@H]4C)nc(N4CCOC[C@@H]4C)nc3n2)cc1CO`, the viability is 30.6% (active).

Turning to `Nc1nc(Nc2ccc(S(N)(=O)=O)cc2)nn1C(=O)c1c(F)cccc1F`, the viability was 87.4% (active).

With `Cc1ccc(F)c(NC(=O)Nc2ccc(-c3cccc4[nH]nc(N)c34)cc2)c1`, the viability was 99.2% (active).

As to `COc1ccc(-c2ccc3c(N4CCOCC4)nc(N4C[C@@H](C)O[C@@H](C)C4)nc3n2)cc1CO`, the viability is 78.8% (active).

For the molecule `N#CCNC(=O)c1ccc(-c2ccnc(Nc3ccc(N4CCOCC4)cc3)n2)cc1`, the viability is 84.2% (active).

For the molecule `COC(=O)c1ccc2c(C(=Nc3ccc(N(C)C(=O)CN4CCN(C)CC4)cc3)c3ccccc3)c(O)[nH]c2c1`, the viability is 66.6% (active).

For `COc1cc2nccc(Oc3ccc(NC(=O)Nc4cc(C)on4)c(Cl)c3)c2cc1OC`, the viability was 81.9% (active).
